What was measured:
[1] = system: T1, ERK8
T1 construct: gene MAPK15

[2] = system: T2, HASPIN
T2 construct: gene GSG2

[3] = system: FGFR2
[4] = system: T3, GRK2
T3 construct: gene ADRBK1

[5] = system: ERBB2
[6] = system: FLT4
[7] = system: EPHB6
[8] = system: GAK
[9] = system: ERBB4
[10] = system: FLT3
[11] = system: EPHB2
[12] = system: T4, GRK3
T4 construct: gene ADRBK2

[13] = system: T5, ERK5
T5 construct: gene MAPK7

[14] = system: GRK4
[15] = system: T6, ERK1
T6 construct: gene MAPK3

[16] = system: FRK
[17] = system: HIPK3
[18] = system: ERN1
[19] = system: EPHA7
[20] = system: EPHA8
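Also: kd values determined as follow-up on hits from a single-replicate KINOMEscan panel screen.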

c1ccc(-c2ccc3c(-c4ccnc(Nc5ccc6c(c5)OCCO6)n4)cnn3n2)cc1 [GW818941]
Kd [1]: 670 nM

Nc1nc(-c2cccnc2)c(-c2ccnc3ccccc23)s1 [GW684083]
Kd [2]: 650 nM

FC(F)(F)c1ccc(-c2nn3ncccc3c2-c2ccnc(Nc3cccc(C(F)(F)F)c3)n2)cc1 [GW828205]
Kd [3]: > 10000 nM

CNc1nccc(-c2c(-c3ccc(F)cc3)ncn2C2CCN(C)CC2)n1 [SB-222903]
Kd [4]: > 10000 nM

Cl.O=S(=O)(c1cccc(F)c1)c1ccc(Nc2ncnc3cc(Br)sc23)cc1Cl [GSK306886]
Kd [5]: 95 nM
Kd [6]: > 10000 nM

CCc1nc(-c2cccc(N(C)S(=O)(=O)c3ccccc3)c2)c(-c2ccnc(Nc3ccc(N4CCN(C(C)=O)CC4)nc3)n2)s1 [GSK1645895]
Kd [7]: 24 nM
Kd [8]: 250 nM

Cl.Fc1ccccc1COc1ccc(Nc2ncnc3ccc(-c4nnc(C(F)(F)F)o4)cc23)cc1Cl [GW424170]
Kd [5]: 110 nM

CCc1nc(-c2cccc(C)c2)c(-c2ccnc(NC(=O)c3ccccc3)c2)s1
Kd [7]: 7600 nM

Fc1cccc(COc2ccc(Nc3ncnc4sc(-c5ccc[nH]5)cc34)cc2Cl)c1 [GW707818]
Kd [5]: 100 nM
Kd [9]: 560 nM

O=c1cc(N2CCOCC2)nc2n(Cc3cccc(Cl)c3)ccn12 [GSK2296823]
Kd [9]: > 10000 nM

O=C(Nc1n[nH]c2nc(-c3ccco3)c(Br)cc12)c1ccc(CN2CCCC2)cc1.O=C(O)[C@H](O)[C@@H](O)C(=O)O [SB-742352]
Kd [7]: 160 nM
Kd [10]: 45 nM

CC(C)(C)OC(=O)NC1CCCN(c2cc(-c3ccc4c(N)n[nH]c4c3)nc(N)n2)C1 (centres unmarked) [GSK2286096]
Kd [11]: > 10000 nM

Cl.Cl.c1ccc(-c2cc3ccncc3cc2OC2CCNCC2)cc1 [GSK1122999]
Kd [2]: 90 nM

Oc1ccc2ncnc(Nc3ccc(OCc4ccccc4)cc3)c2c1 [GI262866]
Kd [5]: 27 nM

COc1ccc(NC(=O)c2ccc(-c3cc(-c4nnc(C)o4)ccc3C)cc2)cc1 [GW595885]
Kd [12]: > 10000 nM

O=C(CCO)NCCn1ccc2ncnc(Nc3ccc(Oc4cccc(C(F)(F)F)c4)c(Cl)c3)c21
Kd [5]: 0.88 nM
Kd [9]: 100 nM

Clc1cc(Nc2ncnc3cc[nH]c23)ccc1OCc1ccccn1
Kd [5]: 9 nM

Cc1ccc(C)c(NC(=O)NCCNc2ccnc(Nc3ccc(F)cc3)n2)c1 [GSK1379878]
Kd [13]: > 10000 nM

Cn1cc(-c2ccc3c(c2)CCN3C(=O)Cc2cccc(C(F)(F)F)c2)c2c(N)ncnc21 [GSK2606414]
Kd [14]: > 10000 nM

Nc1nc(-c2ccc3c(N)n[nH]c3c2)cc(N2CCC[C@@H](C(=O)Nc3ccccc3)C2)n1.O=C(O)C(F)(F)F.O=C(O)C(F)(F)F [GSK2288359]
Kd [15]: 5300 nM

Cl.c1ccc(Cn2ncc3cc(Nc4ncnc5ccccc45)ccc32)cc1 [GW273749]
Kd [5]: 11 nM
Kd [9]: 61 nM

Cl.Cn1ccc(-c2cccc(Nc3ccnc4cc(-c5nccs5)ccc34)c2)n1 [GW525701]
Kd [7]: 82 nM

Cc1ccc(NC(=O)c2cccc(C#N)c2)cc1-c1ccc(C(=O)Nc2ccncc2)cc1 [GSK1398463]
Kd [13]: > 10000 nM
Kd [16]: 190 nM

OCCOCCn1ccc2ncnc(Nc3ccc(Oc4cccc(Cl)c4)c(Cl)c3)c21
Kd [5]: 2.9 nM
Kd [9]: 77 nM

Nc1n[nH]c2nnc(-c3ccccc3)cc12 [SB-517389]
Kd [11]: > 10000 nM
Kd [17]: 290 nM

COc1cc2ncnc(Nc3ccc(OCc4ccccc4Br)c(Cl)c3)c2cc1OC.Cl [GI261590]
Kd [5]: 17 nM
Kd [9]: 27 nM

CS(=O)(=O)CCNCc1ccc(-c2ccc3ncnc(Nc4ccc(OCc5ccccc5)c(Cl)c4)c3c2)o1.Cl [GW574783]
Kd [5]: 2.8 nM
Kd [9]: 28 nM

CS(=O)(=O)CCNCc1nc(-c2ccc3ncnc(Nc4ccc(OCc5cccc(F)c5)c(Cl)c4)c3c2)cs1.Cl [GW583340]
Kd [5]: 5.9 nM
Kd [9]: 26 nM

O=C(Nc1ccccc1)Nc1ccc(Oc2ccc3nccn3n2)cc1
Kd [18]: > 10000 nM

Cn1ccc2ncnc(Nc3ccc(Oc4cccc(Cl)c4)c(Cl)c3)c21
Kd [19]: > 10000 nM
Kd [20]: > 10000 nM
Kd [5]: 1.2 nM
Kd [9]: 74 nM

COC(=O)c1c(-c2ccccc2)c2cc(Cl)ccc2c(=O)n1Cc1ccc(S(C)(=O)=O)cc1
Kd [8]: > 10000 nM

Cl.c1ccc(Cn2ccc3cc(Nc4ncnc5ccccc45)ccc32)cc1 [GW275568]
Kd [5]: 14 nM
Kd [9]: 140 nM

CCC(CC)(CC)n1cnc2c(N)ncnc21 [SKF-97620]
Kd [3]: > 10000 nM

Cc1ccc(O)cc1Nc1cc(C(F)(F)F)nc2ccc(-c3ccncc3)cc12 [GW630823]
Kd [19]: > 10000 nM

Fc1cccc(COc2ccc(Nc3ncnc4cc[nH]c34)cc2Cl)c1
Kd [5]: 2.2 nM
Kd [9]: 320 nM

COc1ccc(NC(=O)Nc2ccc(C)c(-c3ccc(C(=O)Nc4ccncc4)cc3)c2)cc1 [GSK1398475]
Kd [10]: 2200 nM

O=C(Nc1ccccc1F)NC1CCN(c2ccnc(Nc3ccc(F)cc3)n2)C1 (centres unmarked) [GSK1379722]
Kd [15]: > 10000 nM

Fc1cccc(COc2ccc(Nc3ncnc4nn5ccccc5c34)cc2Cl)c1 [GW689066]
Kd [5]: 24 nM
Kd [9]: 160 nM
